100 compounds from PubChem BioAssay AID847 (SRMLSC, 2007) can be followed below.

Structures are written as SMILES. The whole screen tested about 41,000 compounds, of which about 190 (0.46%) were called active. What follows is part of a selection rich in actives, with near analogues and random picks from the rest. A number with no mark means an inactive call.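 How the source made its calls: active means viability at or below the median of all test compounds minus 3 SD, in both replicates if run twice (cut at about 45% in these data); inconclusive means duplicate replicates that disagree with each other; inactive means viability above that cutoff in every replicate.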

This assay in a line: viability loss of SK-BR-3 cells – cell-based, human, 24 h, primary screen (AID 847).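 Further: 100% = median untreated cell wells and 0% = median positive control drug.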 The conditions noted are these: SK-BR-3 viability, CellTiter-Glo ATP luminescence, at 10 µM, stronger effect = lower value. (In general: ATP-based viability assays read luminescence as a measure of living cells.)
On to `C#CCN1CC(C)/C(=N/O)CC1C` (stereo not given), for which the viability is 108%. For `COc1ccc2[nH]c3ccc(OC)cc3c2c1`, the viability was 89.2%. As to `Cc1ccc2cc(C#N)c(SCC(=O)NCC3CCCO3)nc2c1C` (stereo not given), the viability was 82.7%. `c1cnc(NC2C3CC4CC(C3)CC2C4)nc1` (stereo not given): the viability is 98.3%.

`N#Cc1c(NC(=O)CSc2nc3ccccc3c(=O)n2Cc2ccco2)sc2c1CCCC2`: the viability was 72.2%. `O=C(c1cccs1)N(C(=O)c1cccs1)c1ccccn1`: the viability was 75%. The figure for `CC(C)C(c1nnnn1CCc1ccccc1)N1CCN(C(=O)c2ccco2)CC1` (stereo not given) is 102%; for `O=C(Nc1ccc2c(c1)nc1n2CCCCC1)c1cc(S(=O)(=O)N2CCOCC2)ccc1Cl` it is 69%; for `Cc1ccc(C)c(NC(=O)C2CCCN2C(=O)OC(C)(C)C)c1` (stereo not given) it is 102%. Regarding `CCOC(=O)Cn1c(SC)nc2sc3c(c2c1=O)CC(C)(C)OC3`, the viability was 93.7%.

As for `CCOC(=O)CCc1c(C)c2ccc(OCc3nn[nH]n3)c(C)c2oc1=O`, the viability is 91.2%. With `Cc1ccc(C(=O)NCCNS(=O)(=O)c2ccccc2)cc1` the figure was 104%; with `CCOc1ccccc1NC(=O)CCc1ccc(C)o1`, 103%. The figure for `COc1ccc(C2CC(c3ccc(C)cc3)Nc3nc(N)nn32)cc1` (stereo not given) is 102%. The figure for `O=C1CCCc2c1[nH]c1ccc(Br)cc21` is 94.5%; for `C=CCNC(=O)c1ccc(C)c(Br)c1` it is 74.5%; for `CCc1ccc(-c2nnn(Cc3nn[nH]n3)n2)cc1` it is 112%. Consider `Cc1ccc2[nH]c(=O)c(COC(=O)c3ccccn3)cc2c1`, for which the viability is 100%. On to `Cc1nc2nc(CSc3nc4ccccc4s3)cc(=O)n2[nH]1`, for which the viability was 94.5%. `CSCCC(Nc1nc2ccccc2s1)C(=O)O` (stereo not given): the viability was 81.1%. As to `CSc1nc(O)c(Cc2ccccc2)c(=O)[nH]1`, the viability was 88.2%. The figure for `CCCCOc1ccc(NC(=O)CSCC(=O)OCC)cc1` is 97.7%; for `COC(=O)[C@H](CCSC)NC(=O)Nc1ccc(OC)cc1` it is 86.4%.

In the case of `CC(=O)N(CN1C(=O)C2CC=CCC2C1=O)c1cccc(Cl)c1` (stereo not given), the viability was 102%. The figure for `O=C(Oc1ccccc1)c1ccc2nccnc2c1` is 80.4%; for `O=S(=O)(O)c1nc2ccccc2n1Cc1ccc(Cl)cc1Cl` it is 98.8%; for `O=C(c1ccco1)N(Cc1nc2ccccc2c(=O)[nH]1)C1CCCC1` it is 87.8%.

For the compound `O=c1[nH]c(-c2ccccc2)c(-c2ccccc2)[nH]1`, the viability is 96.3%.

As for `Cc1ccc(S(=O)(=O)NCc2nc3ccccc3c(=O)n2N)cc1`, the viability was 87.3%. With `CCCc1nnc(NC(=O)c2cc(OC)cc(OC)c2)s1` the figure was 81.5%; with `CCOc1ccccc1N(CC(=O)Nc1ccccc1C(=O)OC)S(C)(=O)=O`, 114%. Consider `C=CCNc1nnc(C)c2ccccc12`, for which the viability is 94.2%.

Take `CN1CCN(CC(=O)C23CC4CC(CC(C4)C2)C3)CC1`: the viability is 122%.

Regarding `CCS(=O)(=O)NCCc1ccc(OC)c(OC)c1`, the viability was 85.1%. With `O=C(Nc1ccon1)c1sc2ccccc2c1Cl` the figure was 122%. Consider `COc1ccc(S(=O)(=O)N2CCC(C(=O)N3CCOCC3)CC2)cc1OC`, for which the viability was 101%. For the compound `COc1ccc(N2CCN(CCNC(=O)c3nnc(Cc4c(F)cccc4Cl)o3)CC2)cc1`, the viability is 75%. The figure for `Cc1cccc(N2CC(C)Cn3c2nc2c3c(=O)n(CC(=O)OCc3ccccc3)c(=O)n2C)c1` (stereo not given) is 72.3%. The figure for `COc1ccc(CSc2nc(N3CCOCC3)c3c(c2C#N)CC(C)(C)OC3)cc1` is 76.6%; for `CN(C)c1ccc(CNC23CN4CN(CN(C4)C2)C3)cc1` it is 99%.

Turning to `O=C(CSc1nnnn1-c1ccc2c(c1)CCC2)Nc1ccc2c(c1)OCCO2`, the viability was 86.1%. As for `Cn1c2c(c(=O)n(C)c1=O)CN(Cc1ccco1)CN2`, the viability is 83.8%. For `COc1ccc(CCNC(=O)CSc2nc(C)nc3c2oc2ccccc23)cc1OC`, the viability is 131%. The figure for `O=C1NC(c2cc3c(cc2Cl)OCO3)Oc2ccccc21` (stereo not given) is 110%; for `CCc1nc2oc3ccccc3c(=O)c2c(=O)n1Cc1ccc(OC)cc1` it is 84.3%; for `CC(=O)Oc1cccc(N2C(=O)C3CC=C(Cl)CC3C2=O)c1` (stereo not given) it is 73.3%. With `CCS(=O)(=O)n1nc(-c2ccc(OC)cc2)nc1SC` the figure was 101%; with `CC1Cc2ccccc2N1C(=O)CSc1nnc(-c2ccc(S(=O)(=O)N3CCCCC3)cc2)o1` (stereo not given), 96%. The figure for `CN(C)Cc1c(C#N)c2ccccc2n1C` is 99.7%; for `CCCC(C)n1[nH]c(=O)c2c(C)cc(C)nc21` (stereo not given) it is 87%; for `CCCCn1c(SCC(=O)N2CCC(C(=O)OCC)CC2)nc2cc(S(N)(=O)=O)ccc21` it is 89.6%. Consider `CC(C(=O)O)N1C(=O)c2cccc3cccc1c23` (stereo not given), for which the viability was 91.2%. With `CN1CCN(C(=O)C2C3C=CC(C3)C2C(=O)O)CC1` (stereo not given) the figure was 109%.

With `COC(=O)C1(S(=O)(=O)C2(C(=O)OC)CCCC2)CCCC1`, the viability was 105%.

As to `CCOC(=O)c1cnc(-n2nc(C)cc2C)nc1-n1nc(C)cc1C`, the viability was 108%. The figure for `O=S(=O)(c1ccccc1)N(CC(O)CN1CCCCC1)c1ccccc1` (stereo not given) is 93%; for `CS(=O)(=O)N1CCN(C(=O)c2cc3ccccc3oc2=O)CC1` it is 82.4%. The figure for `CC1(C)NC(=O)N(CCOc2cccc(Oc3ccccc3)c2)C1=O` is 94.6%; for `CC(=O)CCS(=O)(=O)c1ccc(C)c(C)c1` it is 73.8%. With `CCOc1cccc(-c2nn3c(-c4ccccn4)nnc3s2)c1` the figure was 116%; with `O=C(CSc1nnc(Cc2ccccc2)n1-c1ccccc1)N1CCOCC1`, 87.4%; with `c1ccc(-n2ncc3c(N4CCCC4)ncnc32)cc1`, 86.5%. As for `CCN(CC)C(=O)CSc1nnc(-c2cnccn2)n1-c1ccc(C)cc1`, the viability was 112%. The figure for `Cn1nnnc1SCC(=O)N1CCN(Cc2ccccc2)CC1` is 103%. The figure for `CCOc1ccc2nc(NCCNS(=O)(=O)c3ccccc3)c(C#N)cc2c1` is 73.4%; for `O=C(c1ccco1)N1CCN(C(=O)C2c3ccccc3Oc3ccccc32)CC1` it is 99.4%; for `Cc1ccc(S(=O)(=O)N2CCC(C(=O)N[C@@H](C)C(=O)NCCc3ccccc3)CC2)cc1` it is 100%. The figure for `O=C(NC1CCCC1)c1ccc(Br)s1` is 90.4%; for `c1nc(COc2nsnc2N2CCOCC2)cs1` it is 90.4%. Take `Cc1ccn2cc(C(=O)NC3CCN(Cc4ccccc4)CC3)nc2c1`: the viability was 81%. With `Cc1ccc(S(=O)(=O)NCC(=O)OCC(=O)N2CCc3ccccc32)cc1` the figure was 75.8%; with `CCCN1C(=O)C(NC(C)=O)c2cc(OC)ccc21` (stereo not given), 88.1%. Regarding `O.O.O.O=S(=O)([O-])OC[C@H]1O[C@@H](O[C@]2(COS(=O)(=O)[O-])O[C@H](OS(=O)(=O)[O-])[C@@H](OS(=O)(=O)[O-])[C@@H]2OS(=O)(=O)[O-])[C@H](OS(=O)(=O)[O-])[C@@H](OS(=O)(=O)[O-])[C@@H]1OS(=O)(=O)[O-].[Al]`, the viability is 89.7%. Take `C=CCN1C(=O)C(O)(CC(=O)c2ccc(Cl)cc2)c2ccccc21` (stereo not given): the viability is 86.7%.

For the compound `COCCCNC(=O)COc1cc(C)c(Cl)c(C)c1`, the viability is 104%. For the compound `Cc1cc(C)n2nc(C(=O)Oc3ccc4c(c3)OCO4)nc2n1`, the viability is 86.1%. On to `Cc1cc(C)c(NC(=O)CS(=O)CC(=O)Nc2cccnc2)c(C)c1` (stereo not given), for which the viability was 79.8%.

Consider `O=C(c1cccc(S(=O)(=O)N2CCOCC2)c1)N1CCOCC1`, for which the viability was 94.3%. The figure for `Cc1ccc(N(CC(O)CN2CCCC2)S(=O)(=O)c2ccccc2)cc1` (stereo not given) is 84.9%; for `COc1cc(C(=O)Nc2nccs2)cc(OC)c1OC` it is 98.8%. On to `CC(=O)N1CCC(C(=O)Nc2nc(-c3ccccc3)ns2)CC1`, for which the viability is 96.3%.

For `O=C(CSc1nnnn1C1CCCC1)Nc1ccc2c(c1)OCCO2`, the viability is 42.5% (active). Turning to `CCOC(=O)c1nc(N)sc1C(=O)OCC`, the viability is 82.9%. With `CCCC(=O)Nc1cc(OCC)c(NC(=O)NC2CCCCC2)cc1OCC` the figure was 128%; with `COc1ccc(C(=O)N2CCC(C(=O)Nc3cccc(C)c3)CC2)cc1OC`, 106%; with `O=C(Nc1c(C(=O)N2CCCCC2)cnn1-c1ccccc1)c1ccco1`, 81.5%. With `CCc1ccccc1NC(=O)CSc1nnc([C@@H](NC(=O)OC(C)(C)C)C(C)CC)o1` (stereo not given in full) the figure was 89.6%; with `O=C(Nc1nn(Cc2ccccc2F)cc1Br)c1cccs1`, 98.6%; with `CCOC(=O)c1sc(NC(=O)c2cc(S(=O)(=O)N3CCOCC3)ccc2C)nc1C`, 88.3%.

Turning to `CCN1C(=O)CS/C1=N\c1nccs1`, the viability was 96%. In the case of `CC(C)OCCCNc1nc2c(c(=O)n(Cc3ccccc3F)c(=O)n2C)n1C`, the viability is 68.2%. With `COCCCNC(=O)c1c(F)c(F)c(F)c(F)c1F` the figure was 79.3%; with `COC(=O)Nc1c(C)n(C)n(-c2ccccc2)c1=O`, 104%. For `O=C(CCCC(=O)N(CC(=O)NC1CCCC1)Cc1ccccc1Cl)Nc1ccccn1`, the viability is 73.7%.

Consider `COc1cc(OC)cc(C(=O)NCCSCc2ccco2)c1`, for which the viability was 80.3%. Take `O=C1Nc2ccccc2C12Nc1ccccc1S2` (stereo not given): the viability is 75.9%. With `O=C(NCc1cccnc1)c1cn(-c2ccccc2)nc1-c1cccs1` the figure was 74.3%. Regarding `CC1(C)CC(=O)C(C2=NC(C)(C)Cc3ccccc32)=C(O)C1`, the viability was 99.5%. The figure for `Cc1nc2nc(COc3ccccc3)[nH]n2c(=O)c1Cc1ccccc1` is 85.2%; for `O=C(NCC1CCCO1)C(C(=O)c1ccccc1)n1cc(Cl)ccc1=O` (stereo not given) it is 87.7%.

What is called viability is a read-out of living cells in per cent, often relative to untreated cells.
